A selection: hits, their analogues and other compounds. The true share with any hit is near 8.9%.
KB-V1 cytotox = qHTS assay for MDR1-selective chemotherapeutics: Primary screen using the drug-selected MDR subline cells KB-V1 | Potency, µM (doses to about 46.1 µM), most hits filed as cytotoxic | hit rate 3.4% among 400,000 | KB-V1 MDR cells viability, CellTiter-Glo, 72 h; also: potency is read from the fitted curve at half-maximal effect; % is scaled to controls: 0 for no effect and ±100 for the full control effect; nearly all actives have a fitted effect of over 60% in size
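Following 72 h at 37 degrees C with compound, KB-V1 cell viability was read by CellTiter-Glo luminescence, medium being phenol-red-free DMEM plus 10% FBS; concentration-response parameters came from normalized, curve-fitted qHTS data.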
MCF10A rereplic = A quantitative high throughput screen for small molecules that induce DNA re-replication in MCF 10a normal breast cells. MCF 10A DNA re-replication, Hoechst nuclear intensity, 48 h. hit rate 2.9% among 350,000. Potency, µM (series often up to 46.1 µM), without a hit: top-dose activity, positive = re-replication, most hits filed as activators; also: potency is read from the fitted curve at half-maximal effect; % of control where 0% means no effect; nearly all actives have a fitted effect of over 50% in size
DRD3 agonist = qHTS of D3 Dopamine Receptor Agonist: qHTS; D3R DiscoveRx beta-arrestin cells, luminescence, 90 min; max activation, %; hit rate 0.58% among 410,000; AID 652048, 2013; in the data active = max activation above about 30%; also: 0% is about no effect
Target sequence (P35462 whole entry, looked up): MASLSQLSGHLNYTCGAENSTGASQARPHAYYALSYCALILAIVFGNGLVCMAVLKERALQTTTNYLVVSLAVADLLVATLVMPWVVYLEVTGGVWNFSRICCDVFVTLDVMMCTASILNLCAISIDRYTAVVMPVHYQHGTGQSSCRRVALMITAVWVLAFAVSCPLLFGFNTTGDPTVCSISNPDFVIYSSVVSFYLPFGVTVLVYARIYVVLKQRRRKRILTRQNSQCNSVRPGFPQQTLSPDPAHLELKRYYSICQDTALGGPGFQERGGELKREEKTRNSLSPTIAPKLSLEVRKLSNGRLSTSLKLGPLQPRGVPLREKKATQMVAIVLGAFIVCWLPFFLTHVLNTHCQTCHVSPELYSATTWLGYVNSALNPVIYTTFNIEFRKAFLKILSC
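Agonist-mode cell screen: cells plated at 1500/well and incubated overnight at 37 °C, then exposed to library compounds for 90 min at 37 °C. Detection reagent was added for 30–60 min at room temperature, and luminescence was read.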
D3 antag = qHTS of D3 Dopamine Receptor Antagonist: qHTS; D(3) dopamine receptor (Homo sapiens), P35462; D3R cells, DiscoveRx beta-arrestin luminescence, antagonist mode; hits give low values; hit rate 2.5% among 360,000; AID 652054, 2013; max response, negative = inhibition, %; in the data active = max response below about -50%; inconclusive = no clear call, values can overlap the other calls; also: % is scaled to controls: 0 for no effect and ±100 for the full control effect
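Cells expressing the human receptor were seeded at 1500 cells/well, incubated overnight at 37 degrees C in 5% CO2, then exposed to library compounds with dopamine controls for 90 minutes at 37 degrees C before luminescent detection.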
KB-3-1 cytotox = qHTS assay for MDR1-selective chemotherapeutics: Primary screen using the parental adenocarcinoma cell KB-3-1; KB-3-1 viability, CellTiter-Glo ATP luminescence, 72 h; Potency, µM (doses to about 46.1 µM), actives largely listed as cytotoxic; hit rate 1.4% among 400,000; also: potency is read from the fitted curve at half-maximal effect; % is scaled to controls: 0 for no effect and ±100 for the full control effect; nearly all actives have a fitted effect of over 60% in size
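Parental KB-3-1 viability, qHTS format: 72 h compound exposure, 37 °C; CellTiter-Glo; media-only wells and DMSO plates as controls; concentration-effect fits on corrected data.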
SW480 rereplic = A quantitative high throughput screen for small molecules that induce DNA re-replication in SW480 colon adenocarcinoma cells | SW480 DNA re-replication, Hoechst DNA content imaging, 48 h | Potency, µM (highest dose often 46.1 µM), for the others: top-dose re-replication activation, hits mostly activators | hit rate 1.8% among 340,000 | AID 624297, 2012; also: potency is read from the fitted curve at half-maximal effect; % of control where 0% means no effect; nearly all actives have a fitted effect of over 55% in size
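Hoechst fluorescence of nuclei (405 nm excitation, 500-530 nm emission) measured by plate-scanning imager after 48 hr compound exposure at 37 C; re-replication scored as increased number of nuclei with elevated intensity.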
Numbers without * were called inactive; i = inactive; ? = inconclusive; . = not tested or not shown; ! = not active in a repeat. Unless noted, calls follow the shape of the dose curve; as a rule, active = well fitted curve in the direction sought with a large enough effect; inconclusive = small, poorly fitted or top-dose-only effect, or another doubt; inactive = no such curve, though single readings can be large; an effect the other way counts as inactive or inconclusive.

SMILES	KB-V1 cytotox	MCF10A rereplic	DRD3 agonist	D3 antag	KB-3-1 cytotox	SW480 rereplic
COc1ccc2c(c1)CCc1c(C(=O)NC3CCCCC3)noc1-2	i	-5%	35*	28	i	2%
O=C(c1cccs1)N1CCc2c([nH]c3ccccc23)C1c1ccccn1 (centres undefined)	i	12%	-12	?	?	18%
Cc1nc2ccc(NC(=O)c3cc([N+](=O)[O-])cc([N+](=O)[O-])c3Cl)cc2s1	i	?	11	-68*	i	-9%
Cc1ccccc1NC1=NC2(CCCC2)N=C(N)N1	?	?	-4	3	?	-6%
CC1CC(C)(C)Nc2ccc(N=O)cc21 (centres undefined)	i	23µM*	-12	-84*	i	2.3µM*
COc1ccc(-n2ncc(C(=O)N3CCN(c4ccccn4)CC3)c2C2CCN(C(=O)OC(C)(C)C)CC2)cc1	i	.	5	.	i	.
CC(C)(C)OC(=O)C[C@@H]1C/C=C\C[C@H](CC(=O)N(CCO)Cc2ccccc2)C(=O)NCCOC1=O	i	-15%	-12	3	i	1%
COc1cc(/C=N/Nc2nc(=O)[nH]nc2C)ccc1O	i	?	-11	2	i	15µM*
COc1ccc(C2(CNC(=O)c3ccc(OC)c([N+](=O)[O-])c3)CCCCC2)cc1OC	2.6µM*	2%	4	4	i	-92%
Cc1cccc(NC(=O)C2CCCN(S(=O)(=O)c3ccc4c(c3)oc(=O)n4C)C2)c1C (centres undefined)	i	.	1	.	i	.
CC(O)CNCCNCc1c(OCc2ccccc2)ccc2ccccc12 (centres undefined)	i	?	-32	?	i	3%
COc1cccc(NC(=O)COc2ncnc3sc(C)c(C)c23)c1	i	-4%	6	-3	i	-9%
CCOc1ccccc1CNS(=O)(=O)c1ccc(-c2cnc(C3CC3)o2)cc1	1.5µM*!	1.3µM*	0	-3	1.2µM*	?
CC(=O)c1c(C)oc2c(Br)cc(NS(=O)(=O)c3ccc(Br)cc3)cc12	?	.	-7	.	i	.

Compound activity deposited in PubChem by National Center for Advancing Translational Sciences (NCATS).
